Entries with a potency or affinity are not part of this list. The source made the active and inactive calls.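 Rule for the calls: active = peak inhibition of the KCNQ2 potassium channel over 30% at some tested dose, with a fitted dose response curve; inactive = no inhibition at any dose, or no curve fitted.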
These compounds were tested against Potassium voltage-gated channel subfamily KQT member 2 (Rattus norvegicus) (UniProt O88943) (assay: KCNQ2 channel inhibition, SAR follow-up, selectivity assay for TASK1 inhibitor project, cell-based, FluxOR thallium flux, concentration-response (AID 652192)). Details: KCNQ2 cell line, FluxOR thallium flux fluorescence; series mostly up to 30 µM.
Potassium voltage-gated channel subfamily KQT member 2 (Rattus norvegicus), sequence (O88943 whole entry, looked up): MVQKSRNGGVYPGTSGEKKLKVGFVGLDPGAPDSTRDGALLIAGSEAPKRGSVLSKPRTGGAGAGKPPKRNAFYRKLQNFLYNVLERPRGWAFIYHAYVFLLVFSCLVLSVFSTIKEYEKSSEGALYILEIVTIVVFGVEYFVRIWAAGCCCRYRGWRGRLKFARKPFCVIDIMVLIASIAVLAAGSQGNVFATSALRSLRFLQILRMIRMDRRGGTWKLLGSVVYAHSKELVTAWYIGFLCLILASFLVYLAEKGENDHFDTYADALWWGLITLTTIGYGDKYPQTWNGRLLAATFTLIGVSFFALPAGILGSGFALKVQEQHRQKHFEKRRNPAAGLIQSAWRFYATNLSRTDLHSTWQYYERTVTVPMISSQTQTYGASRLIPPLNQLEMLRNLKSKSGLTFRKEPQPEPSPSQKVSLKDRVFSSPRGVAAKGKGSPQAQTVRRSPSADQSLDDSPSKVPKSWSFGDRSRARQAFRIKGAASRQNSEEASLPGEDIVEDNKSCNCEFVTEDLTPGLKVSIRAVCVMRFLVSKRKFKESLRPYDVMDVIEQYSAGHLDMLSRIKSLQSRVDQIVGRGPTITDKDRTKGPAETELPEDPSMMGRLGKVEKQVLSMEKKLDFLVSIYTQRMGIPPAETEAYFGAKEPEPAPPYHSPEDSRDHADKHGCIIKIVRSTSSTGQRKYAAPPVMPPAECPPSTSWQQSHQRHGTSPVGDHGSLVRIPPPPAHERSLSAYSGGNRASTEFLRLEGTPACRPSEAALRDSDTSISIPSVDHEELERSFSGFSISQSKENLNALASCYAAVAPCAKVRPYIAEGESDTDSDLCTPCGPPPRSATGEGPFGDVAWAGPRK

outcome, inactive:
CCOc1ccccc1NC(=O)c1cccc(NC(=O)c2ccccc2OC(F)(F)F)c1
COc1ccccc1C(=O)Nc1cccc(NC(=O)c2cccc3ccccc23)c1
COc1ccccc1NC(=O)c1cccc(NC(=O)c2ccccc2C(F)(F)F)c1
CCOc1ccccc1NC(=O)c1cccc(NC(=O)C2CCOC2)c1 (configuration not stated)
CCOc1ccccc1NC(=O)c1cccc(NC(=O)c2cccc(C(F)(F)F)c2)c1
CCOc1ccccc1NC(=O)c1cccc(NC(=O)c2cccc(OC)c2)c1
COc1ccccc1NC(=O)c1cccc(NC(=O)C2CCCCC2)c1
COc1ccc(C(=O)Nc2cccc(NC(=O)c3ccccc3)c2)cc1
CCOc1ccccc1NC(=O)c1cccc(NC(=O)CC2CCCC2)c1
Cc1cccc(C(=O)Nc2cccc(NC(=O)c3ccc(N(C)C)cc3)c2)c1
COc1ccccc1NC(=O)c1cccc(NC(=O)CC2CCCC2)c1
Cc1cccc(C(=O)Nc2cccc(NC(=O)c3ccccc3OCC(C)C)c2)c1
O=C(Nc1cccc(NC(=O)c2ccsc2)c1)c1ccccc1
CCOc1ccccc1NC(=O)c1cccc(NC(=O)C2CCCCC2)c1
CCOc1ccc(NC(=O)c2cccc(NC(=O)C3CCCC3)c2)cc1
O=C(Nc1cccc(NC(=O)c2ccc(Cl)cc2)c1)c1ccccc1
CCOc1cccc(NC(=O)c2cccc(NC(=O)C3CCCC3)c2)c1
Cc1cccc(C(=O)Nc2cccc(NC(=O)c3ccccc3C(F)(F)F)c2)c1
O=C(Nc1cccc(NC(=O)c2ccncc2)c1)c1ccccc1
Cc1cccc(C(=O)Nc2cccc(NC(=O)c3ccco3)c2)c1
COc1ccc(CC(=O)NCc2ccccc2-c2ccccc2C(=O)NCc2ccc(F)cc2F)cc1
CCOc1ccccc1NC(=O)c1cccc(NC(=O)c2cccc(Cl)c2)c1
CC(C)Oc1ccccc1C(=O)Nc1cccc(NC(=O)c2ccccc2OC(F)(F)F)c1
COc1ccccc1C(=O)Nc1cc(NC(=O)c2cccc(C)c2)ccc1F
CN(C)c1ccc(C(=O)Nc2cccc(NC(=O)c3ccccc3)c2)cc1
Cc1cccc(C(=O)Nc2cccc(NC(=O)c3cccs3)c2)c1
Cc1cccc(C(=O)Nc2cccc(NC(=O)c3ccc(C(C)(C)C)cc3)c2)c1
COc1ccccc1C(=O)Nc1cccc(NC(=O)c2ccccc2C(C)C)c1
COc1ccccc1C(=O)Nc1cccc(NC(=O)c2ccccc2C)c1
Cc1cccc(C(=O)Nc2cccc(NC(=O)c3ccccc3)c2)c1
Cc1cccc(C(=O)Nc2cccc(NC(=O)c3ccncc3)c2)c1
COc1cccc(C(=O)Nc2cccc(NC(=O)c3ccccc3)c2)c1

Source: PubChem BioAssay AID652192 (Johns Hopkins Ion Channel Center, 2013)
